About 16,000 (7.3%) of roughly 220,000 compounds were called active. Not shown: some 25% with an inconclusive outcome. Shown is part of a subset that was picked to be rich in actives. A number with no mark means an inactive call. Calls follow the shape of the dose curve; as a rule, active = well fitted inhibition curve with a large enough effect (not every such curve was filed as active); inconclusive = small, poorly fitted or top-dose-only effect, or another doubt; inactive = no such curve, though single readings can be large or run the other way.
The compounds below were run against Aldehyde dehydrogenase 1A1 (Homo sapiens) (UniProt P00352) (assay: qHTS Assay for Inhibitors of Aldehyde Dehydrogenase 1 (ALDH1A1)). Settings: Purified ALDH1A1, NADH fluorescence, propionaldehyde substrate; series mostly up to 75.3 µM; activity, negative = inhibition: at the top concentration.
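For activity, negative = inhibition in this document: plate controls were no enzyme wells and a reference inhibitor.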
Potency is read from the fitted curve at half-maximal effect.

Chain of Aldehyde dehydrogenase 1A1 (Homo sapiens) (P00352 whole entry, looked up): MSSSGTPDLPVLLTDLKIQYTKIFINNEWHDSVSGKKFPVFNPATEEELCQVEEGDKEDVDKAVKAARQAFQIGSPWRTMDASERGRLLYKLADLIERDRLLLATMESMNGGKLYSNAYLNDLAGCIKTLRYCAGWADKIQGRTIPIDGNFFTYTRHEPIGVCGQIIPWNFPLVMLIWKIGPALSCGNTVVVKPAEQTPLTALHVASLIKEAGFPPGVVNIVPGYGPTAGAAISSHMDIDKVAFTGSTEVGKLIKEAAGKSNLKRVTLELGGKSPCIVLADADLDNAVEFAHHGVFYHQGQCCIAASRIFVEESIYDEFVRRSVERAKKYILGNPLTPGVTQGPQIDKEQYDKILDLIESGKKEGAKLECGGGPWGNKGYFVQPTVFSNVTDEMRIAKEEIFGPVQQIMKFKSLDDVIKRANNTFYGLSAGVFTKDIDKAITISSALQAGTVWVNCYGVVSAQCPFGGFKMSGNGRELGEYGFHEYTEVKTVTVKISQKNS

First: Cc1ccccc1CSc1nnc(-c2ccccc2)c(=O)[nH]1
Second: CSc1nc(O)c(Cc2ccccc2)c(=O)[nH]1
The “activity, negative = inhibition” value of the first is higher: 1.62% for the first, -0.847% for the second.

Going from CC(C)OC(=O)Cn1nc(C(F)(F)F)c2c1CCCC2 to CCOC(=O)c1ccc(NC(=S)N2CCCC2)cc1, the “activity, negative = inhibition” value falls from -4.53% to -15.1%.

First: Cc1ccc(C(=O)NNC(=O)c2cccs2)cc1
Second: C/C(=N\OCC(=O)Nc1ccc(Br)cc1)c1cccs1
The “activity, negative = inhibition” value of the first is higher: 15.8% for the first, 3% for the second.

Going from COc1ccccc1NC(=O)c1c(Br)cnn1C to COc1ccc(NC(=S)N2CCCC(CO)C2)c(OC)c1 (centres undefined), the “activity, negative = inhibition” value rises from 3.41% to 4.06%.

Compared with COc1ccc(C(=O)COC(=O)COc2ccc(C)c(C)c2)cc1, COC(=O)CN(C(=S)Nc1ccc(Cl)cc1)C1CC(=O)N(c2ccc(OC)cc2)C1=O (centres undefined) is higher in “activity, negative = inhibition” value: -12.5% for the first, 14.5% for the second.

First: O=C(c1ccccc1)c1ccc(OC(=O)N2CCCC2)cc1
Second: O=C1CC(N2CCN(c3ccc(F)cc3)CC2)C(=O)N1c1ccccc1 (centres undefined)
The “activity, negative = inhibition” value of the first is lower: -4.99% for the first, -3.2% for the second.

Going from CC(C)(C)c1nnc(N/N=C/c2ccc(O)cc2)n(N)c1=O to CC(C)(C)c1ccc(/C=C/C(=O)NC2CCS(=O)(=O)C2)cc1 (centres undefined), the “activity, negative = inhibition” value falls from -9.92% to -11.6%.

First: Cc1ccc(NCc2n[nH]c(=S)n2-c2ccccc2)cc1Cl
Second: Cn1c(CCCOc2ccc(Cl)cc2Cl)n[nH]c1=S
The “activity, negative = inhibition” value of the first is lower: -12.3% for the first, 9.75% for the second.

Compared with S=C(NCc1cccnc1)Nc1ccc(Cl)cc1Cl, Cc1ccc(C2CCN(C(=S)Nc3cccc(Cl)c3)C2)cc1 (centres undefined) is higher in “activity, negative = inhibition” value: -4.79% for the first, -1.08% for the second.

Compared with CCOC(=O)c1cc(C)nc(S(C)(=O)=O)c1C#N, Cc1cccc(C(=O)OCC(=O)NCC(C)C)c1O is higher in “activity, negative = inhibition” value: 1.72% for the first, 4.6% for the second.

First: [O-][n+]1c2c(nn1-c1ccc(Cl)c(Cl)c1)-c1nonc1CC2
Second: CN(C)NC(=O)c1csnc1-c1c(Cl)cccc1Cl
The “activity, negative = inhibition” value of the first is higher: 12.6% for the first, 7.95% for the second.

Going from Cc1cc(C)cc(NC(=O)N2CCCCCCC2)c1 to O=C(NC1CCCCC1)C1CCCN(S(=O)(=O)c2ccc(Br)s2)C1 (centres undefined), the “activity, negative = inhibition” value rises from -1.68% to 2.8%.

Going from CC(C)(C)NC(=O)NC(=O)COC(=O)C1(C)CC1(Cl)Cl (centres undefined) to CNC(=O)NC(=O)C(C)N1CCN(C/C=C/c2ccccc2)CC1 (centres undefined), the “activity, negative = inhibition” value falls from 10.1% to -7.23%.

First: Cc1[nH]n(C)c(=O)c1N=Nc1ccc(S(C)(=O)=O)cc1
Second: CCCOc1ccc(N2C(=O)CC(N(CCc3ccc(S(N)(=O)=O)cc3)C(C)=O)C2=O)cc1 (centres undefined)
The “activity, negative = inhibition” value of the first is higher: 7.33% for the first, -10.9% for the second.

Compared with NC(=O)C1CCN(C2OC(=O)c3ccccc32)CC1 (centres undefined), CCOC(=O)C1CCN(c2ccc(C(=O)O)cc2[N+](=O)[O-])CC1 is higher in “activity, negative = inhibition” value: -5.84% for the first, 2.01% for the second.

Compared with O=C(Cc1ccccc1)NNC1CC(=O)N(c2ccc(Br)cc2)C1=O (centres undefined), CCCOC(=O)c1ccc(N2C(=O)c3ccccc3C2=O)cc1 is lower in “activity, negative = inhibition” value: 3.95% for the first, 1.75% for the second.

First: CCOC(=O)c1ccccc1C(=O)N1CCOCCOCCOCC1
Second: CCOC(=O)CNC(=O)N1c2ccccc2Sc2ccccc21
The “activity, negative = inhibition” value of the first is higher: 9.52% for the first, 8.51% for the second.

Compared with O=C(Cn1c(N2CCN(C/C=C/c3ccccc3)CC2)nc2ccccc21)c1ccccc1, CN(CC(=O)N1CCN(c2ccccc2)CC1)S(=O)(=O)c1cccs1 is higher in “activity, negative = inhibition” value: 3.06% for the first, 7.8% for the second.

Compared with CC(=O)N1CCN(S(=O)(=O)c2c(F)cc(F)c(Cl)c2F)CC1, CCC1(C)Cc2c(sc3nc(SC)[nH]c(=O)c23)CO1 (centres undefined) is lower in “activity, negative = inhibition” value: 8.19% for the first, 0.569% for the second.

Going from COc1ccc(/C(=N\O)c2nccc3cc(OC)c(OC)cc23)cc1OC to CCOc1ccc(N2C(=O)CC(N(CCc3ccc(OC)c(OC)c3)C(=S)Nc3ccccc3)C2=O)cc1 (centres undefined), the “activity, negative = inhibition” value falls from 14.1% to 4.94%.

Going from N=C1C(c2nc3ccccc3[nH]2)=C(O)CN1NC(=O)c1c[nH]c2ccccc12 to CCOC(=O)c1ccc(NC(=O)C2CC(=O)Nc3nc4ccccc4n32)cc1 (centres undefined), the “activity, negative = inhibition” value rises from 8.77% to 12.3%.

With Cc1c(O)cc(O)c2c(=O)c(-c3ccc(O)cc3)coc12 the Potency was 25.1 µM (active).
With O=C(COc1cccc(F)c1)Oc1ccc(C(=O)c2ccccc2)cc1 the Potency was 28.2 µM (active).
For S=c1[nH]nc(CSCc2ccc(Cl)cc2Cl)n1-c1ccccc1, the Potency was 3.55 µM (active).
With Cc1cc(=O)[nH]c(=S)[nH]1 the Potency was “inactive”.
In the case of O=c1[nH]c(=S)[nH]c2[nH]c(=S)[nH]c12, the Potency is reported as 10 µM (active).
For CCCCOC(=O)c1ccc(N2C(=O)CC(N3CCN(C/C=C/c4ccccc4)CC3)C2=O)cc1 (centres undefined), the Potency was 12.6 µM (active).
For COc1ccc(N2C(=O)CC(N3CCC(C(N)=O)CC3)C2=O)cc1 (centres undefined), the Potency was 7.94 µM (active).
CCOC(=O)c1ccc(N2C(=O)CC(N3CCN(C(=O)c4ccccc4)CC3)C2=O)cc1 (centres undefined) was tested, and the Potency was 3.55 µM (active).
For CCOC(=O)c1ccc(N2C(=O)CC(N(C)Cc3ccccc3)C2=O)cc1 (centres undefined), the Potency was 11.2 µM (active).
For CCOC(=O)c1ccc(N2C(=O)CC(Sc3nc(O)c(CC)c(=O)[nH]3)C2=O)cc1 (centres undefined), the Potency was 10 µM (active).
For COC(=O)c1cc(C(=O)OC)cc(N2C(=O)CC(N3CCN(c4ccccc4)CC3)C2=O)c1 (centres undefined), the Potency was 31.6 µM (active).
CCCCCCC(=O)N(O)C1CC(=O)N(c2ccccc2)C1=O (centres undefined) was tested, and the Potency was 0.316 µM (active).
